Assay results from PubChem BioAssay (Tox21).
Results filed as inconclusive are left out. More than one record can exist for a structure, and the calls need not agree. The source made the active and inactive calls. Unless noted, calls come from the whole dose curve; as a rule, active = well fitted curve in the direction sought with a large enough effect in the repeat runs; inconclusive = weak or mixed curves; inactive = no such curve, though single readings can be large; an effect the other way counts as inactive or inconclusive.

Columns and labels:
[1] = qHTS assay for small molecule agonists of the p53 signaling pathway (AID 651631; calls by dose curve; note: nearly all actives have a fitted effect of over 15% in size)
Summary of the method: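 Read-out is beta-lactamase FRET fluorescence measured 2 h after substrate addition at room temperature, in HCT-116 cells with a p53 response element-driven reporter exposed to compounds for 16 h at 37 °C.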

[2] = qHTS assay for small molecules that induce genotoxicity in human embryonic kidney cells expressing luciferase-tagged ATAD5 (AID 651632); note: nearly all actives have a fitted effect of over 15% in size
Summary of the method: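 Genotoxicity read-out via ATAD5-luciferase: HEK293T cells, 16 hr compound incubation at 37C, Amplite detection.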

[3] = qHTS assay for small molecule agonists of the p53 signaling pathway - cell viability (AID 651633; calls by dose curve;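 note: p53RE-bla HCT reporter cells with a stable beta-lactamase p53 reporter; series mostly up to about 83 µM; nearly all actives have a fitted effect of over 30% in size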)
Summary of the method: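 p53RE-bla cells were treated with compound for 16 hours at 37 C. Cytotoxicity was then measured as CellTiter-Glo luminescence after 30 min at room temperature.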

[4] = qHTS assay for small molecules that induce genotoxicity in human embryonic kidney cells expressing luciferase-tagged ATAD5 - cell viability (AID 651634; calls by dose curve; note: nearly all actives have a fitted effect of over 25% in size)
Summary of the method: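 Live-cell protease activity (CellTiter-Fluor, fluorescence) indicates viability. HEK293T cells with luciferase-tagged ATAD5; 15.5 hr compound treatment at 37C.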

[5] = qHTS assay for small molecule disruptors of the mitochondrial membrane potential - cell viability (AID 720634; calls by dose curve;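 note: human HepG2 liver cancer cells; series mostly up to about 83 µM; nearly all actives have a fitted effect of over 20% in size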)
Summary of the method: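 Human hepatoma HepG2 cells were treated for 1 hr with test chemicals, then given m-MPI dye and CellTiter-Glo. Cell viability reflects luminescence proportional to cellular ATP.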

[6] = qHTS assay to test for compound auto fluorescence at 590 nm (red) in HepG2 cells (AID 720674)
Summary of the method: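 Seeding: 2,000 HepG2 cells/well, MEM/10% FBS, overnight 37 C. Dosing: compound vs DMSO. Incubation: 1 hr, 37 C, 5% CO2. Read: fluorescence 540 ex/590 em, Rose Bengal sodium as red reference.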

[7] = qHTS assay to test for compound auto fluorescence at 535 nm (green) in HepG2 cells (AID 720675)
[8] = qHTS assay to test for compound auto fluorescence at 460 nm (blue) in HEK293 cells (AID 720678)
Summary of the method: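 HEK293 cells (2,000 per well, medium with 10% dialyzed FBS) attached for 4-5 hr at 37C, then received compound and stood overnight at 37C, 5% CO2. Blue fluorescence was read at Ex/Em 405/460 nm and expressed relative to triamterene.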

[9] = qHTS assay to test for compound auto fluorescence at 590 nm (red) in HEK293 cells (AID 720679)
Summary of the method: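 HEK293 cells (2,000/well, medium with 10% dialyzed FBS) attached for 4-5 hr at 37C, received 23 nL compound and were incubated overnight at 37C, 5% CO2. Red fluorescence was then read at 540/590nm Ex/Em, referenced to Rose Bengal sodium.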

[10] = qHTS assay to test for compound auto fluorescence at 535 nm (green) in HEK293 cells (AID 720680)
[11] = qHTS assay to test for compound auto fluorescence at 460 nm (blue) in HEK293 cell free culture (AID 720681)
Summary of the method: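 Compounds were added to cell-free DMEM with 10% FBS and fluorescence read directly. The blue channel used 405 nm excitation and 460 nm emission, with triamterene as the reference fluorophore.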

[12] = qHTS assay to test for compound auto fluorescence at 535 nm (green) in HEK293 cell free culture (AID 720682)
Summary of the method: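 Fluorescein serves as the green reference fluorophore; each compound's intrinsic emission at 535 nm (excitation 485 nm) is reported as an equivalent amount of that dye, measured in serum-containing DMEM without cells.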

[13] = qHTS assay to test for compound auto fluorescence at 590 nm (red) in HEK293 cell free culture (AID 720683)
Summary of the method: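 Cell-free wells of DMEM with 10% FBS received compound, and intrinsic fluorescence was read at excitation/emission 540/590 nm. Values expressed as equivalence to Rose Bengal sodium.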

[14] = qHTS assay to test for compound auto fluorescence at 590 nm (red) in HepG2 cell free culture (AID 720684)
Summary of the method: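 Compound was pinned into wells holding MEM with 10% FBS and no cells, and red fluorescence was read at Ex/Em 540/590 nm. Signal is expressed as auto fluorescence equivalency relative to Rose Bengal sodium.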

[15] = qHTS assay to test for compound auto fluorescence at 535 nm (green) in HepG2 cell free culture (AID 720686)
[16] = qHTS assay to test for compound auto fluorescence at 460 nm (blue) in HepG2 cells (AID 720687)
Summary of the method: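 HepG2 cells in MEM with 10% FBS, attached overnight at 37 C, were exposed to compound or DMSO for 1 hr at 37 C, 5% CO2. Blue fluorescence was read at 405/460 nm, with triamterene as reference fluorophore.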

[17] = biological target: Glucocorticoid receptor (Homo sapiens) (UniProt P04150); experiment: qHTS assay to identify small molecule agonists of the glucocorticoid receptor (GR) signaling pathway (AID 720691; active = well fitted activation curve with a large enough effect in the signal ratio in the repeat runs, not every such curve was filed as active; the % refers to the signal ratio)
Summary of the method: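 Beta-lactamase reporter activity, read as fluorescence intensity, was measured in GR-bla HeLa cells exposed to compounds for 18 h at 37 C and then loaded with LiveBLAzer B/G FRET substrate for 2 h at room temperature.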

[18] = biological target: Glucocorticoid receptor (Homo sapiens) (UniProt P04150); experiment: qHTS assay to identify small molecule antagonists of the glucocorticoid receptor (GR) signaling pathway (AID 720692; active = well fitted inhibition curve with a large enough effect in the signal ratio in the repeat runs, not every such curve was filed as active; the % refers to the signal ratio)
Summary of the method: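 Fluorescence from cleaved LiveBLAzer B/G FRET substrate reports GRE-driven beta-lactamase in HeLa cells; compounds are tested against 5 nM dexamethasone (final) over 18 h at 37 C, substrate incubation 2 h at room temperature.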

[19] = qHTS assay for small molecule disruptors of the mitochondrial membrane potential (AID 720635); note: potency is the fitted concentration of half-maximal effect
Summary of the method: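 HepG2 cells exposed to compound 1 hr at 37C, then Mito-MPS dye 30 min. Ratio read of aggregate (540/590 nm) versus monomer (490/535 nm) fluorescence.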

[20] = qHTS assay to test for compound auto fluorescence at 460 nm (blue) in HepG2 cell free culture (AID 720685)
Summary of the method: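 Compound (23 nL) or DMSO pinned into cell-free MEM with 10% FBS; blue fluorescence read at 405/460 nm excitation/emission, expressed as auto-fluorescence equivalency to triamterene.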
% is set by controls: 0 for no effect and ±100 for the full control effect.

Chain of Glucocorticoid receptor (Homo sapiens) (P04150 whole entry, looked up): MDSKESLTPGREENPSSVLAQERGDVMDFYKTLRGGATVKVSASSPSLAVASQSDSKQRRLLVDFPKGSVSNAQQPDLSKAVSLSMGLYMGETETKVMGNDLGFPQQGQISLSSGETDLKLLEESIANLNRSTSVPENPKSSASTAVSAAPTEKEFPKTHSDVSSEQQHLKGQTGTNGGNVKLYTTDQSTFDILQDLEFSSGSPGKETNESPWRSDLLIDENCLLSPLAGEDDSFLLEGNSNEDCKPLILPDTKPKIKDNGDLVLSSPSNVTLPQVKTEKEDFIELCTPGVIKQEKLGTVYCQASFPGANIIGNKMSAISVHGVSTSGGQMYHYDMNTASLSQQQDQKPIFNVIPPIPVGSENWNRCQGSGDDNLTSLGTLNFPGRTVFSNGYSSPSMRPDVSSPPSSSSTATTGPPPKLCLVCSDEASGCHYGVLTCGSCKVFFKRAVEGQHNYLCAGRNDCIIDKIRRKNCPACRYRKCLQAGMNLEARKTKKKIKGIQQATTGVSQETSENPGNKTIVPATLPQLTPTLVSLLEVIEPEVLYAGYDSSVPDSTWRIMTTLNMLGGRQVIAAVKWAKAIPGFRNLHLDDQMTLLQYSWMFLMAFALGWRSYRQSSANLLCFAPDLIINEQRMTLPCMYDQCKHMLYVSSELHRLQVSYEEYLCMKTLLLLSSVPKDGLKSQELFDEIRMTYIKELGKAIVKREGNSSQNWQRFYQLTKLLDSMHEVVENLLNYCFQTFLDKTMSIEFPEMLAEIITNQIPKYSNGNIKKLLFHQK

COC(=O)c1cccnc1
inactive: outcome [1] | outcome [2] | outcome [3] | Potency [4] | Potency [5] | outcome [6] | outcome [7] | outcome [8] | outcome [9] | outcome [10] | outcome [11] | outcome [12] | outcome [13] | outcome [14] | outcome [15] | outcome [16] | outcome [17] | Potency [18]

CC1(C)S[C@@H]2[C@H](NC(=O)COc3ccccc3)C(=O)N2[C@H]1C(=O)O
inactive: outcome [1] | outcome [2] | outcome [3] | Potency [4] | Potency [5] | Potency [19] | outcome [6] | outcome [7] | outcome [8] | outcome [10] | outcome [12] | outcome [20] | outcome [15] | outcome [17]

CC(=O)OCCOC(C)=O
inactive: outcome [1] | outcome [2] | outcome [3] | Potency [4] | outcome [6] | outcome [7] | outcome [8] | outcome [10] | outcome [11] | outcome [12] | outcome [13] | outcome [14] | outcome [15] | outcome [16] | outcome [17] | Potency [18]

CC(CCO)CC(C)(C)C (configuration not stated)
inactive: outcome [1] | outcome [2] | outcome [3] | Potency [4] | outcome [6] | outcome [7] | outcome [8] | outcome [9] | outcome [10] | outcome [11] | outcome [12] | outcome [13] | outcome [14] | outcome [15] | outcome [17] | Potency [18]

NCCN1CCNCC1
inactive: outcome [1] | outcome [2] | outcome [3] | Potency [4] | Potency [19] | outcome [6] | outcome [7] | outcome [8] | outcome [10] | outcome [11] | outcome [12] | outcome [13] | outcome [20] | outcome [15] | outcome [16]

CCOC(=O)c1ccc(N)cc1
inactive: outcome [1] | outcome [2] | outcome [3] | Potency [4] | Potency [5] | outcome [6] | outcome [7] | outcome [8] | outcome [10] | outcome [11] | outcome [12] | outcome [13] | outcome [20] | outcome [15] | outcome [16] | outcome [17] | Potency [18]

CCNC(=S)NCC
inactive: outcome [1] | outcome [2] | outcome [3] | Potency [4] | Potency [19] | outcome [6] | outcome [7] | outcome [8] | outcome [10] | outcome [11] | outcome [12] | outcome [14] | outcome [15]

CCCCCCCCCCCCCCCC(=O)OC(C)C
inactive: outcome [1] | outcome [2] | outcome [3] | Potency [4] | outcome [6] | outcome [7] | outcome [8] | outcome [9] | outcome [10] | outcome [11] | outcome [12] | outcome [13] | outcome [14] | outcome [20] | outcome [15] | outcome [16]

CC(=O)Oc1ccc(C)cc1
inactive: outcome [1] | outcome [2] | outcome [3] | Potency [4] | Potency [19] | outcome [6] | outcome [7] | outcome [8] | outcome [9] | outcome [10] | outcome [12] | outcome [15] | outcome [17] | Potency [18]

CNC(=O)Oc1ccc2c(c1)[C@]1(C)CCN(C)[C@@H]1N2C
inactive: outcome [1] | outcome [2] | outcome [3] | Potency [4] | outcome [6] | outcome [7] | outcome [8] | outcome [9] | outcome [10] | outcome [11] | outcome [12] | outcome [13] | outcome [14] | outcome [20] | outcome [15] | outcome [16] | outcome [17]

COc1cc(OC)c(C(=O)CCCN2CCCC2)c(OC)c1
inactive: outcome [1] | outcome [2] | outcome [3] | Potency [4] | Potency [5] | outcome [6] | outcome [7] | outcome [8] | outcome [10] | outcome [11] | outcome [12] | outcome [13] | outcome [20] | outcome [15] | outcome [16] | outcome [17] | Potency [18]

CN1C(=O)CC[C@H]1c1cccnc1
inactive: outcome [1] | outcome [2] | outcome [3] | Potency [4] | Potency [19] | outcome [6] | outcome [7] | outcome [8] | outcome [9] | outcome [10] | outcome [12] | outcome [14] | outcome [15]

COc1ccc(C)cc1N
inactive: outcome [1] | outcome [2] | outcome [3] | Potency [4] | Potency [19] | outcome [6] | outcome [7] | outcome [8] | outcome [9] | outcome [10] | outcome [11] | outcome [12] | outcome [14] | outcome [15] | outcome [17] | Potency [18]

c1ccc(Oc2ccccc2)cc1
inactive: outcome [1] | outcome [2] | outcome [3] | Potency [4] | outcome [6] | outcome [7] | outcome [8] | outcome [9] | outcome [10] | outcome [12] | outcome [13] | outcome [14] | outcome [20] | outcome [15] | outcome [16] | outcome [17] | Potency [18]

CCNc1ccccc1
24.8 µM (active) and inactive: Potency [19]
inactive: outcome [1] | outcome [2] | outcome [3] | Potency [4] | outcome [6] | outcome [7] | outcome [8] | outcome [9] | outcome [10] | outcome [11] | outcome [12] | outcome [14] | outcome [15] | outcome [16]

CC1(C)CC(N)CC(C)(CN)C1 (configuration not stated)
inactive: outcome [1] | outcome [2] | outcome [3] | Potency [4] | Potency [19] | outcome [6] | outcome [7] | outcome [8] | outcome [9] | outcome [10] | outcome [12] | outcome [14] | outcome [15] | outcome [16] | outcome [17] | Potency [18]

NC(=S)NNC(N)=S
inactive: outcome [1] | outcome [2] | outcome [3] | Potency [4] | Potency [19] | outcome [6] | outcome [7] | outcome [8] | outcome [9] | outcome [10] | outcome [11] | outcome [12] | outcome [13] | outcome [14] | outcome [20] | outcome [15] | outcome [16] | outcome [17] | Potency [18]

CC1(C)NC(=O)NC1=O
inactive: outcome [1] | outcome [2] | outcome [3] | Potency [4] | outcome [6] | outcome [7] | outcome [8] | outcome [9] | outcome [10] | outcome [11] | outcome [12] | outcome [14] | outcome [20] | outcome [15] | outcome [17] | Potency [18]

CCc1ccccc1CC
inactive: outcome [1] | outcome [2] | outcome [3] | Potency [4] | ratio activity, negative = MMP loss [19] 5.07% [at 17.9 µM] | outcome [6] | outcome [7] | outcome [8] | outcome [10] | outcome [11] | outcome [12] | outcome [13] | outcome [14] | outcome [15] | outcome [16] | outcome [17] | Potency [18]
